The values that follow come from ChEMBL document CHEMBL1961873, “Compounds: GSK PKIS; Assays: Nanosyn kinase panel” (2012).

The target of assay [1] is Mitogen-activated protein kinase kinase kinase kinase 4 (Homo sapiens) (UniProt O95819). Conditions: at 1 µM.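 Note: reported figure is an averaged inhibition value.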
Assay [2] addresses Dual specificity mitogen-activated protein kinase kinase 1 (Homo sapiens) (UniProt Q02750). Conditions: at 0.1 µM.
Assay [3] has the same target. The note with it: at 1 µM.
In assay [4] the target is Misshapen-like kinase 1 (Homo sapiens) (UniProt Q8N4C8). Conditions: at 0.1 µM.
The target is the same in assay [5]. The note with it: at 1 µM.
For assay [6], the target named is T1, Serine/threonine-protein kinase 4 (Homo sapiens) (UniProt Q13043).
T1 sequence (whole entry): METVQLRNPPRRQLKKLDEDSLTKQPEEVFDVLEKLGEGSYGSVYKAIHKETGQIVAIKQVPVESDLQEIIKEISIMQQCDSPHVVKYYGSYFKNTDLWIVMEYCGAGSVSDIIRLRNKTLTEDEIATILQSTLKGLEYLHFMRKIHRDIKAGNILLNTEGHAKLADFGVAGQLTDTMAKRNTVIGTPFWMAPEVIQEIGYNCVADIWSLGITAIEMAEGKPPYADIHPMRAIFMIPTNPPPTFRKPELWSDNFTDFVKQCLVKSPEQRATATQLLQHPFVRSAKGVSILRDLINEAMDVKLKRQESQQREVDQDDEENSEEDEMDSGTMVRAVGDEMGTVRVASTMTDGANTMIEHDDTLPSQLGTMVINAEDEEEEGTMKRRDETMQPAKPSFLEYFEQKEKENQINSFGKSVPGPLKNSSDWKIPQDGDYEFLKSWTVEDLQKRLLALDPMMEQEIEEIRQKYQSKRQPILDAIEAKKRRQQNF
Conditions: at 0.1 µM.

Assay [7] deals with T1, Serine/threonine-protein kinase 4 (Homo sapiens). The note with it: at 1 µM.
The target in assay [8] is T2, Serine/threonine-protein kinase 3 (Homo sapiens) (UniProt Q13188).
T2 sequence (whole entry): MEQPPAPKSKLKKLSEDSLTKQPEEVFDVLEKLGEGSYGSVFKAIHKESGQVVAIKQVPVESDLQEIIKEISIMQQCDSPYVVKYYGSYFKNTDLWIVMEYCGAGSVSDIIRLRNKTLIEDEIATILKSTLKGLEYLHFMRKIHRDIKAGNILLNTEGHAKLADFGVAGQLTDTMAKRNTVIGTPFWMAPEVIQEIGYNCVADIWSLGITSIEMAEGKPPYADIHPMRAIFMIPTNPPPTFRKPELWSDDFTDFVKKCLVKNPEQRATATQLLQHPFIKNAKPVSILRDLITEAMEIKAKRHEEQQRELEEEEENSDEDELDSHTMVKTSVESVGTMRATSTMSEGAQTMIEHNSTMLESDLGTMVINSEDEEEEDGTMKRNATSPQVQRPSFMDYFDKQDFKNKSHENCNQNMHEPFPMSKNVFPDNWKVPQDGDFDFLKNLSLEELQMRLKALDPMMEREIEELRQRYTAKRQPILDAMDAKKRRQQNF
Conditions: at 0.1 µM.

For assay [9], the target named is T2, Serine/threonine-protein kinase 3 (Homo sapiens). The note with it: at 1 µM.
For assay [10], the target named is Serine/threonine-protein kinase 26 (Homo sapiens) (UniProt Q9P289). Conditions: at 0.1 µM.
Serine/threonine-protein kinase 26 (Homo sapiens), sequence (Q9P289 2-416 limits assumed): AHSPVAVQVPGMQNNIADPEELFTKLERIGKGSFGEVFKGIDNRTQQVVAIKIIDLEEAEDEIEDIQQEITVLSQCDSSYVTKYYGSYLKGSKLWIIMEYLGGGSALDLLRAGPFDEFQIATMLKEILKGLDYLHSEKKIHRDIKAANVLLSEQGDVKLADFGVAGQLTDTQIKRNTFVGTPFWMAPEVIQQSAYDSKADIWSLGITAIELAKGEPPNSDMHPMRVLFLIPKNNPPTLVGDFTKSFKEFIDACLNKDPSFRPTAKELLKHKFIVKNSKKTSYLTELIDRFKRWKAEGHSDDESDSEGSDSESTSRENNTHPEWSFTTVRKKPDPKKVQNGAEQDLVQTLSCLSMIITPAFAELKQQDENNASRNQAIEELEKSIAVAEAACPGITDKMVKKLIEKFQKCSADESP
Assay [11] shares this target. The note with it: at 1 µM.
For assay [12], the target named is Serine/threonine-protein kinase PAK 1 (Homo sapiens) (UniProt Q13153). The note with it: at 0.1 µM.
Serine/threonine-protein kinase PAK 1 (Homo sapiens), sequence (Q13153 whole entry): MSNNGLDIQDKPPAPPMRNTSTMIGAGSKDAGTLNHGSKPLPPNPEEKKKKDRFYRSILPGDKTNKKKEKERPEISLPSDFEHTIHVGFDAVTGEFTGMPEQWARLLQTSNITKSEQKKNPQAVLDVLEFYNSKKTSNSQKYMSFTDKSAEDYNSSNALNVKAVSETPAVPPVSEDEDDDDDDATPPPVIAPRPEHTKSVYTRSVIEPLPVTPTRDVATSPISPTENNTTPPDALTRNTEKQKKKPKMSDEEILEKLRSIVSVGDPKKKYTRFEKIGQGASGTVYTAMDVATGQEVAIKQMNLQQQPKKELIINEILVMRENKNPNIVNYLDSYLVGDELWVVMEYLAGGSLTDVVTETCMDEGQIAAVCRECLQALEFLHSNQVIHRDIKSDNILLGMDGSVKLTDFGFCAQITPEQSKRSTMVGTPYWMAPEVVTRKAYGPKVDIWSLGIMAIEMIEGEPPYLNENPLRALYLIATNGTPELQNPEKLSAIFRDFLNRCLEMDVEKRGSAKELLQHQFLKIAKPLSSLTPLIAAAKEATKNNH
Assay [13] has the same target. Conditions: at 1 µM.
In assay [14] the target is Serine/threonine-protein kinase PAK 2 (Homo sapiens) (UniProt Q13177). Conditions: at 0.1 µM.
Serine/threonine-protein kinase PAK 2 (Homo sapiens), sequence (Q13177 whole entry): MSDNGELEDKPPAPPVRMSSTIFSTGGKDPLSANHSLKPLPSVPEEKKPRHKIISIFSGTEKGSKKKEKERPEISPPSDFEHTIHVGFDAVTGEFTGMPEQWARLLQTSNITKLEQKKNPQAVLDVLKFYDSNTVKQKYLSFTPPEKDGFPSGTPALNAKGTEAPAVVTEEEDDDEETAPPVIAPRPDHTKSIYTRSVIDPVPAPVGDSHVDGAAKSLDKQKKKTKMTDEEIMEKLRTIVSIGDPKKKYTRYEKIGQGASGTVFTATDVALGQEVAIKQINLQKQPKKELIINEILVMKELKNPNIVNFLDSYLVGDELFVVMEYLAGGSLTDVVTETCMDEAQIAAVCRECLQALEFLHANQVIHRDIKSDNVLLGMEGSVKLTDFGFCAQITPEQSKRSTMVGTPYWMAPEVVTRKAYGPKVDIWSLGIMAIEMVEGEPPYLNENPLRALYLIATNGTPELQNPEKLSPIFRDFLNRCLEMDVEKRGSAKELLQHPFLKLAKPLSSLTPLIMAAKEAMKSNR
Assay [15] shares this target. Conditions: at 1 µM.
The target of assay [16] is Serine/threonine-protein kinase PAK 3 (Homo sapiens) (UniProt O75914). The note with it: at 0.1 µM.
Serine/threonine-protein kinase PAK 3 (Homo sapiens), sequence (O75914 whole entry, looked up): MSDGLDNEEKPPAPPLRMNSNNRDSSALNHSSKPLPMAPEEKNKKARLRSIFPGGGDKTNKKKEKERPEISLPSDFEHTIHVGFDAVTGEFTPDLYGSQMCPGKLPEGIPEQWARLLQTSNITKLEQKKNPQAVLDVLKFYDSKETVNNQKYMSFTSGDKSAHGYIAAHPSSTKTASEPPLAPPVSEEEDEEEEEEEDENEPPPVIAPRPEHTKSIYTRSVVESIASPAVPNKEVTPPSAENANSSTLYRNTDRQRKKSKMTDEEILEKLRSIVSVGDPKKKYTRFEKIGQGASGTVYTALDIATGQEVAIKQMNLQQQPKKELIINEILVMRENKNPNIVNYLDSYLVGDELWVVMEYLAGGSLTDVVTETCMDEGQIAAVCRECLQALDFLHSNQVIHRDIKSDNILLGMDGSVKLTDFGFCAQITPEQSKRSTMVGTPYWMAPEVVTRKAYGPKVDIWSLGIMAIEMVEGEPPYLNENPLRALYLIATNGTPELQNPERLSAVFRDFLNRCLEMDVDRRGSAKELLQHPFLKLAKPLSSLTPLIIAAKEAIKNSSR
For assay [17] the target is unchanged. The note with it: at 1 µM.
Assay [18] has as its target Serine/threonine-protein kinase PAK 5 (Homo sapiens) (UniProt Q9P286). Conditions: at 0.1 µM.
The target is the same in assay [19]. Conditions: at 1 µM.
Assay [20] concerns the target Serine/threonine-protein kinase PAK 6 (Homo sapiens) (UniProt Q9NQU5). The note with it: at 0.1 µM.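 Note: mean PAK6 inhibition reported from the GSK PKIS screen.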

Mitogen-activated protein kinase kinase kinase kinase 4 (Homo sapiens), sequence (O95819 2-1239 limits assumed): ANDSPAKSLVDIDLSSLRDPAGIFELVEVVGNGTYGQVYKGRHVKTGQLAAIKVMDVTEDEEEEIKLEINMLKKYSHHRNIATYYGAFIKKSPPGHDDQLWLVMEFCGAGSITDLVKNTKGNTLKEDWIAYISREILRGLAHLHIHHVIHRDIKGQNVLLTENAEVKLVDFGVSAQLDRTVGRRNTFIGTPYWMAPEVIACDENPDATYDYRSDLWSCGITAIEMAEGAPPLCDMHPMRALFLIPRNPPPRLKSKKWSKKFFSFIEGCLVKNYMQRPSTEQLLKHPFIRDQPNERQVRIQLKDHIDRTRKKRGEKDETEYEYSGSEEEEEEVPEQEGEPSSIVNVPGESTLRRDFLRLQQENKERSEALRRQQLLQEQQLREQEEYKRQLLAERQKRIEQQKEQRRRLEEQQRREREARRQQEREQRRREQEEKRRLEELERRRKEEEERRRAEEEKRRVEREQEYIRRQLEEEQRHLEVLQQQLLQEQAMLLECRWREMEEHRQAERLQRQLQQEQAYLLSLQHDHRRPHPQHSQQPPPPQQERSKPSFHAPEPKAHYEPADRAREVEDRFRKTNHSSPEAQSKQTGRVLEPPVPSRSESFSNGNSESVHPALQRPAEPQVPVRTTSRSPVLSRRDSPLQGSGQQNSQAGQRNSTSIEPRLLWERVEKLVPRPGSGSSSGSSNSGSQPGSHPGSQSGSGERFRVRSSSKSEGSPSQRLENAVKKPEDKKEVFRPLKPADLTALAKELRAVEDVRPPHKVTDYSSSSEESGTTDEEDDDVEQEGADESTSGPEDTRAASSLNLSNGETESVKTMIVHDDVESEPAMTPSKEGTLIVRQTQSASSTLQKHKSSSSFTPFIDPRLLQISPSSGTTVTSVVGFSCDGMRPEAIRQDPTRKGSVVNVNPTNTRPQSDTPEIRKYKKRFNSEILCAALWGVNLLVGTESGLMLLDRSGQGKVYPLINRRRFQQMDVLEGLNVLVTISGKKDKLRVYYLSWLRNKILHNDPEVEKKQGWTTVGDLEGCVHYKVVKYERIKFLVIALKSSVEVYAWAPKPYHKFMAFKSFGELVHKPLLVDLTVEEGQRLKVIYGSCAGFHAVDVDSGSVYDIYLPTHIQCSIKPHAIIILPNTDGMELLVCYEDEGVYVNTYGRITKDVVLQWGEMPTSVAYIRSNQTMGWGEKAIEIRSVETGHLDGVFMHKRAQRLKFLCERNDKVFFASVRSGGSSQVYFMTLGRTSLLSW
Serine/threonine-protein kinase PAK 6 (Homo sapiens), sequence (Q9NQU5 whole entry, looked up): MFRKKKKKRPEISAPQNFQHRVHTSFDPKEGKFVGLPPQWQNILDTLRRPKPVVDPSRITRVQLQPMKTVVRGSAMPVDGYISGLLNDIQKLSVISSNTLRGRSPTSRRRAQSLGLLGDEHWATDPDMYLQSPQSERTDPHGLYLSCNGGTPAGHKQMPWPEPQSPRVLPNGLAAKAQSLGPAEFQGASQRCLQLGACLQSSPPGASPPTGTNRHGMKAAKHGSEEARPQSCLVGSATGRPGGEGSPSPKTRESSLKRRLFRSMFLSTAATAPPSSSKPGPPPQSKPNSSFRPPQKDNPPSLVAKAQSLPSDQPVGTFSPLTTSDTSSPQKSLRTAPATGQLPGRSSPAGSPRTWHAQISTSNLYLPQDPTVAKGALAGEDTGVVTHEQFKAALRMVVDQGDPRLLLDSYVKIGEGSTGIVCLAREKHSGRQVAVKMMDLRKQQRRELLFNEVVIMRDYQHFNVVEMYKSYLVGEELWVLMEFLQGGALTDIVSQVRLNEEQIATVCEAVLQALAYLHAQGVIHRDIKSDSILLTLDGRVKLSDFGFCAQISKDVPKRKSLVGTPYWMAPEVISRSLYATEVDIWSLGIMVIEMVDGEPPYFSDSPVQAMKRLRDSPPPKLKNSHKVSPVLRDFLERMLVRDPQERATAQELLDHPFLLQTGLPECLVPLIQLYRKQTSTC
Dual specificity mitogen-activated protein kinase kinase 1 (Homo sapiens), sequence (Q02750 whole entry): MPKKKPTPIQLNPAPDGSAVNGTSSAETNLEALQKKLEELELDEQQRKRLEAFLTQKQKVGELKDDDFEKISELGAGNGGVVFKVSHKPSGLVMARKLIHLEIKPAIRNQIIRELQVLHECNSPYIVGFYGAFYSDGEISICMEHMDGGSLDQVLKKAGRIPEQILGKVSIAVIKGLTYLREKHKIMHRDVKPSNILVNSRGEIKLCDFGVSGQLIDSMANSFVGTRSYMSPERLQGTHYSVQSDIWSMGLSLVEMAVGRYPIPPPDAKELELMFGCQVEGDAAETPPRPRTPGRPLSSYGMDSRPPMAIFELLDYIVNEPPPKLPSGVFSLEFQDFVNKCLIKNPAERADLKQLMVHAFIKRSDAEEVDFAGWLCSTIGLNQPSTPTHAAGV

The inhibition is the drop in the measured response relative to a control, in per cent. As to `COc1cc(N2CCN(C(C)C)CC2)ccc1Nc1nc(Nc2cccc3ncccc23)c2cc[nH]c2n1`, the inhibition is 8.08% in [1]; -1.29% in assay [2]; 0.07% in [3]; 0.56% in assay [4]; 6.73% in assay [5]; -1.1% in [6]. The inhibition was 0.07% in [7]; 0.03% in assay [8]; 0.57% in assay [9]; -0.29% in [10]; 1.78% in [11]; 0.3% in assay [12]. Also, the inhibition is -1.25% in assay [13]; 0.87% in [14]; -0.27% in assay [15]; -1.68% in assay [16]; -0.48% in [17]; -2.43% in [18]. The inhibition in assay [19] was -1.65%; in assay [20], 1.57%.

Regarding `Cn1c(-c2nonc2N)nc2cnccc21`, the inhibition in [1] was found to be 26.2%; in [2] it was 4.67%; in assay [3], 4.45%; in [4], 5.83%; in assay [5] it was 16.6%; in [6], 3.91%. The inhibition in assay [7] was 3.75%; in assay [8] it was 4.04%; in assay [9] it was 5.05%; in [10], -0.57%; in assay [11], -1.1%; in [12], 5.69%. In addition, the inhibition in assay [13] is 9.42%; in assay [14], 1.04%; in assay [15] it was 0.39%; in assay [16] it was 3.23%; in assay [17], 2.69%; in assay [18], -1.86%. Further, the inhibition was -0.53% in [19] and 3.95% in assay [20].

For `CC1(C)CC(n2cnc(-c3ccc(F)cc3)c2-c2ccnc(N)n2)CC(C)(C)N1`, the inhibition in [1] was 2.96%; in [2], 1.4%; in [3], 1.04%; in assay [4] it was 1.2%; in assay [5], 4.78%; in [6], -3.13%. The inhibition in assay [7] was -0.15%; in assay [8], -0.38%; in [9], -1.38%; in assay [10], -0.28%; in assay [11], -4.55%; in assay [12], 0.1%. The inhibition is 2.11% in assay [13]; -0.56% in [14]; 0.36% in assay [15]; 0.33% in assay [16]; 0.79% in assay [17]; 4.67% in [18]. For the same molecule, the inhibition in assay [19] amounted to 0.79%; in [20], 1.59%.

As to `c1ccc(-c2n[nH]cc2-c2ccnc(-c3ccc(OCCn4ccnc4)cc3)c2)nc1`, the inhibition in [1] was 81.8%; in [2], 5.95%; in [3], 2.45%; in [4], 31.9%; in assay [5], 79%; in [6], -0.86%. The inhibition in assay [7] is 6.24%; in assay [8], -0.71%; in [9] it was 3.49%; in assay [10], -1.3%; in assay [11] it was 3.16%; in assay [12] it was 1.76%. Further, the inhibition in assay [13] is 3.78%; in assay [14], -0.68%; in assay [15], 0.37%; in assay [16], -0.22%; in assay [17], -2.41%; in [18], -0.74%. Further, the inhibition in [19] is 4.05%; in assay [20] it was -3.76%.

For the molecule `COc1c(C(N)=O)cc(-c2ccc(Cl)cc2)cc1-c1ccc(S(N)(=O)=O)cc1`, the inhibition in [1] was 5.7%; in [2] it was 3.99%; in assay [3], 3.65%; in assay [4], 6.03%; in [5], 7.24%; in assay [6], 2.89%. The inhibition is 4.76% in assay [7]; 5.08% in assay [8]; 4.15% in assay [9]; -1.15% in assay [10]; 1.45% in [11]; 6.68% in [12]. For the same molecule, the inhibition in assay [13] was 12.1%; in [14], 2.72%; in assay [15] it was 2.55%; in assay [16], 4.51%; in assay [17], 7.97%; in assay [18], 6.72%. The inhibition was 3.56% in [19] and -7.76% in assay [20].

On to `COc1ccc(-c2nn3ncccc3c2-c2ccnc(Nc3ccc(F)c(F)c3)n2)cc1`, for which the inhibition came to 16.4% in [1]; 6.07% in assay [2]; 3.87% in assay [3]; 9.98% in assay [4]; 13.8% in assay [5]; 6.88% in [6]. In addition, the inhibition was 11.6% in [7]; 5.53% in assay [8]; 10.2% in [9]; -0.41% in [10]; 0.76% in assay [11]; 3.1% in assay [12]. For the same molecule, the inhibition was determined as 5.49% in assay [13]; 1.93% in assay [14]; 0.93% in assay [15]; 2.36% in assay [16]; 5.12% in assay [17]; 3.31% in [18]. Moreover, the inhibition in assay [19] came out at 0.77%; in assay [20], 5.78%.

As for `Cc1ccc(-c2cc3c(NC(=O)C4CC4)ncnc3o2)cc1`, the inhibition came out at 8.27% in assay [1]; 3.02% in [2]; 3.21% in assay [3]; 6.35% in assay [4]; 8.16% in assay [5]; 6.14% in assay [6]. The inhibition was 7.49% in assay [7]; 5.64% in assay [8]; 4.87% in [9]; -2.57% in [10]; -2.53% in assay [11]; 3.85% in assay [12]. The inhibition in assay [13] amounted to 5.51%; in [14], 1.95%; in assay [15], 1.97%; in assay [16], 3.79%; in [17] it was 4.95%; in assay [18] it was 4.59%. Besides, the inhibition in assay [19] is -3.05%; in [20], 4.74%.

As for `CS(=O)(=O)Nc1ccc(-c2ccc3c(NC(=O)C4CC4)n[nH]c3c2)cc1`, the inhibition in [1] turned out to be 34.1%; in [2], 3.68%; in assay [3] it was 2.95%; in assay [4] it was 6.49%; in assay [5], 20.9%; in [6], 4.89%. The inhibition in assay [7] is 11.3%; in [8], 5.64%; in assay [9], 9.06%; in assay [10], -0.25%; in assay [11], -2.98%; in assay [12] it was 3.5%. The inhibition was 5.34% in assay [13]; 1.62% in assay [14]; 1.36% in [15]; 3.41% in assay [16]; 4.16% in assay [17]; -0.3% in assay [18]. Besides, the inhibition came out at 0.91% in assay [19] and 0.76% in assay [20].

For the molecule `O=C(Nc1n[nH]c2nnc(-c3cccnc3)cc12)C1CC1`, the inhibition in assay [1] is 20.3%; in assay [2], 0.74%; in assay [3] it was 3.42%; in assay [4], 1.29%; in [5], 13.1%; in [6] it was -0.95%. The inhibition in assay [7] was -0.48%; in assay [8] it was -2.99%; in [9] it was -0.37%; in [10] it was 0.94%; in assay [11] it was 1.72%; in assay [12], -0.56%. Further, the inhibition is 2.67% in assay [13]; -0.8% in [14]; -0.23% in assay [15]; -0.23% in [16]; 0.64% in assay [17]; -4.39% in assay [18]. For the same molecule, the inhibition was -1.42% in [19] and -7.92% in assay [20].

Consider `CCCNc1cccc(-n2ncc3c(N/N=C/c4ccncc4)ncnc32)c1`, for which the inhibition in assay [1] is 44.1%; in assay [2], 1.7%; in assay [3], 2.07%; in assay [4], 5.44%; in assay [5], 35.9%; in assay [6], 4.12%. The inhibition in [7] is 12.3%; in [8], 5.92%; in assay [9], 9.89%; in assay [10], 1.77%; in [11], -1.3%; in assay [12], -0.99%. Also, the inhibition in assay [13] is -0.69%; in [14] it was 0.12%; in assay [15] it was -0.31%; in assay [16], 1.59%; in [17] it was 1.61%; in assay [18], 8.4%. The inhibition in assay [19] worked out at 5.05%; in assay [20], 16.9%.
